In PubChem BioAssay AID1159580 (chemical genetic matrix, 2015):
The campaign covered roughly 5,500 compounds. About 2,000 (36%) were called active. Not shown: some 18% with an inconclusive outcome. No stated cut-off is given here; in the data, active means normalized growth mostly below about 0.91 (no sharp cut-off); inconclusive means no clear call, values can overlap the other calls; inactive means mostly above about 0.92. Some of the results follow.

Test: chemical genetic growth profiling, strain panel (AID 1159580);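 further: tested at 20 µM; growth read once vehicle control cultures reached saturation at 30 °C; 1 = growth at the plate median or of vehicle wells; lower values mean less growth of the strain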
Details: S. cerevisiae deletion strains, growth OD
[1] = locus YHR030C, strain SLT2, hits give low values
[2] = locus YJL095W, strain BCK1, hits give low values

Measured: normalized growth

O=c1c2ccccc2oc2ccc(O)cc12
active: locus YCL029C, strain bik1, hits give low values 0.865 | locus YDL035C, strain GPR1, hits give low values 0.814 | locus YDL074C, strain BRE1, hits give low values 0.737 | locus YDL101C, strain DUN1, hits give low values 0.791 | locus YDL134C, strain PPH21, hits give low values 0.759 | locus YDL185W, strain tfp1, hits give low values 0.901 | locus YDL192W, strain arf1, hits give low values 0.864 | locus YDR162C, strain NBP2, hits give low values 0.368 | locus YDR318W, strain mcm21, hits give low values 0.896 | locus YDR502C, strain sam2, hits give low values 0.895 | locus YEL061C, strain CIN8, hits give low values 0.863 | locus YGL086W, strain mad1, hits give low values 0.854 | locus YGL248W, strain PDE1, hits give low values 0.811 | locus YGR078C, strain PAC10, hits give low values 0.736 | locus YGR135W, strain pre9, hits give low values 0.856 | [1] 0.738 | locus YHR129C, strain ARP1, hits give low values 0.889 | locus YIL066C, strain RNR3, hits give low values 0.767 | [2] 0.516 | locus YJL187C, strain SWE1 (second series), hits give low values 0.828 | locus YKR001C, strain vps1, hits give low values 0.509 | locus YLR039C, strain RIC1, hits give low values 0.49 | locus YLR058C, strain SHM2, hits give low values 0.886 | locus YLR262C, strain YPT6, hits give low values 0.461 | locus YLR268W, strain sec22, hits give low values 0.859 | locus YLR330W, strain CHS5, hits give low values 0.834 | locus YLR371W, strain rom2, hits give low values 0.894 | locus YLR418C, strain cdc73, hits give low values 0.786 | locus YML016C, strain PPZ1, hits give low values 0.915 | locus YML032C, strain rad52, hits give low values 0.757 | locus YMR223W, strain ubp8, hits give low values 0.895 | locus YMR263W, strain SAP30, hits give low values 0.833 | locus YNL233W, strain BNI4, hits give low values 0.782 | locus YNL271C, strain bni1, hits give low values 0.915 | locus YNL307C, strain MCK1, hits give low values 0.63 | locus YNR052C, strain pop2, hits give low values 0.871 | locus YOL147C, strain pex11, hits give low values 0.926 | locus YOR069W, strain VPS5, hits give low values 0.919 | locus YOR184W, strain ser1, hits give low values 0.746 | locus YPR163C, strain tif3, hits give low values 0.772
inactive: locus YBR021W, strain FUR4, hits give low values 1.13 | locus YBR229C, strain ROT2, hits give low values 0.952 | locus YDR101C, strain arx1, hits give low values 0.922 | locus YDR388W, hits give low values 0.937 | locus YER110C, hits give low values 0.919 | locus YER155C, strain BEM2, hits give low values 0.978 | locus YER167W, strain BCK2, hits give low values 0.949 | locus YGL078C, strain dbp3, hits give low values 0.962 | locus YGR252W, strain gcn5, hits give low values 0.847 | locus YHR079C, strain IRE1 (second series), hits give low values 0.961 | locus YHR094C, strain hxt1, hits give low values 0.977 | locus YHR200W, strain rpn10, hits give low values 0.956 | locus YIL073C, strain SPO22, hits give low values 0.815 | locus YIL125W, strain kgd1, hits give low values 0.962 | locus YIR030C, strain dcg1, hits give low values 0.933 | locus YJL134W, strain LCB3, hits give low values 0.941 | locus YJL168C, strain set2, hits give low values 0.948 | locus YJR043C, strain POL32, hits give low values 0.981 | locus YKL009W, strain mrt4, hits give low values 0.939 | locus YKL068W, hits give low values 1.01 | locus YKL085W, strain MDH1 (second series), hits give low values 0.976 | locus YKL085W, strain MDH1, hits give low values 0.976 | locus YLR102C, strain apc9, hits give low values 0.984 | locus YLR342W, strain FKS1 (second series), hits give low values 0.918 | locus YML124C, strain tub3, hits give low values 0.945 | locus YMR078C, strain ctf18, hits give low values 0.938 | locus YMR307W, strain GAS1, hits give low values 0.881 | locus YNL067W, strain RPL9B, hits give low values 0.871 | locus YNL250W, strain rad50, hits give low values 0.917 | locus YNL298W, strain CLA4, hits give low values 0.941 | locus YNL322C, strain KRE1, hits give low values 0.948 | locus YOL012C, strain htz1 1.06 | locus YOR061W, strain CKA2, hits give low values 0.924 | locus YOR136W, strain idh2, hits give low values 0.957 | locus YOR144C, strain elg1, hits give low values 0.943 | locus YOR316C, strain cot1, hits give low values 0.967 | locus YPL055C, strain LGE1, hits give low values 0.827 | locus YPL241C, strain CIN2, hits give low values 0.941 | locus YPR119W, strain clb2, hits give low values 0.949 | locus YPR141C, strain kar3, hits give low values 0.965 | locus YPR167C, strain met16, hits give low values 0.934 | strain wtn01, hits give low values 0.931

O=c1c2ccccc2oc2ccccc12
active: locus YBR009C, strain hhf1, hits give low values 0.854 | locus YBR231C, strain swc5, hits give low values 0.858 | locus YBR279W, strain paf1, hits give low values 0.922 | locus YCL011C, strain gbp2, hits give low values 0.907 | locus YCL016C, strain dcc1, hits give low values 0.869 | locus YCL061C, strain MRC1, hits give low values 0.917 | locus YDR137W, strain rgp1, hits give low values 0.794 | locus YDR195W, strain ref2 1.33 [resistant] | locus YDR392W, strain spt3, hits give low values 0.495 | locus YEL003W, strain gim4, hits give low values 0.906 | locus YEL061C, strain CIN8 (second series), hits give low values 0.879 | locus YER155C, strain BEM2 (second series), hits give low values 0.386 | locus YGL240W, strain doc1, hits give low values 0.84 | locus YGL253W, strain hxk2, hits give low values 0.859 | locus YHR013C, strain ard1, hits give low values 0.738 | [1] 0.813 | locus YHR079C, strain IRE1, hits give low values 0.822 | locus YHR142W, strain chs7, hits give low values 0.766 | locus YJL095W, strain BCK1 (second series), hits give low values 0.853 | [2] 0.857 | locus YJL164C, strain tpk1, hits give low values 0.891 | locus YJL166W, strain qcr8, hits give low values 0.879 | locus YJR066W, strain TOR1, hits give low values 0.8 | locus YKL160W, strain elf1, hits give low values 0.879 | locus YLL001W, strain dnm1, hits give low values 0.884 | locus YLR221C, strain rsa3, hits give low values 0.87 | locus YLR262C, strain YPT6 (second series), hits give low values 0.769 | locus YLR320W, strain mms22, hits give low values 0.697 | locus YNL071W, strain lat1, hits give low values 0.737 | locus YNL248C, strain rpa49, hits give low values 0.511 | locus YOR001W, strain rrp6, hits give low values 0.88 | locus YOR083W, strain WHI5, hits give low values 0.814 | locus YOR231W, strain MKK1, hits give low values 0.836 | locus YOR270C, strain vph1, hits give low values 0.611 | locus YOR290C, strain snf2, hits give low values 0.792 | locus YPL051W, strain arl3, hits give low values 0.859 | locus YPL078C, strain atp4, hits give low values 0.842 | locus YPL106C, strain sse1, hits give low values 0.759
inactive: locus YAL021C, strain ccr4, hits give low values 0.938 | locus YAL026C, strain drs2, hits give low values 0.912 | locus YAL030W, strain snc1, hits give low values 0.948 | locus YBL061C, strain skt5, hits give low values 0.922 | locus YBR023C, strain chs3, hits give low values 0.916 | locus YBR171W, strain sec66, hits give low values 0.897 | locus YCL069W, strain vba3, hits give low values 0.961 | locus YCR088W, strain abp1, hits give low values 0.964 | locus YDL005C, strain med2, hits give low values 0.946 | locus YDL040C, strain nat1, hits give low values 0.946 | locus YDR001C, strain nth1, hits give low values 0.953 | locus YDR069C, strain doa4, hits give low values 0.927 | locus YDR159W, strain sac3, hits give low values 0.989 | locus YDR297W, strain sur2, hits give low values 0.945 | locus YDR334W, strain swr1, hits give low values 0.929 | locus YDR335W, strain msn5, hits give low values 0.946 | locus YEL037C, strain rad23, hits give low values 0.944 | locus YER015W, strain faa2, hits give low values 0.954 | locus YER016W, strain bim1, hits give low values 0.95 | locus YER111C, strain swi4, hits give low values 0.937 | locus YFR010W, strain ubp6, hits give low values 0.915 | locus YGL167C, strain pmr1, hits give low values 0.931 | locus YGL173C, strain kem1, hits give low values 0.907 | locus YGL227W, strain vid30, hits give low values 0.95 | locus YHR027C, strain rpn1, hits give low values 0.944 | locus YJL092W, strain hpr5, hits give low values 0.945 | locus YJL115W, strain asf1, hits give low values 0.953 | locus YJL129C, strain trk1, hits give low values 0.976 | locus YJL154C, strain vps35, hits give low values 0.964 | locus YJL187C, strain SWE1, hits give low values 0.935 | locus YKR026C, strain gcn3, hits give low values 0.949 | locus YKR091W, strain srl3, hits give low values 0.956 | locus YLL026W, hits give low values 0.951 | locus YLL041C, strain sdh2, hits give low values 0.952 | locus YLR027C, strain aat2, hits give low values 0.932 | locus YLR113W, strain HOG1, hits give low values 0.941 | locus YLR258W, strain gsy2, hits give low values 0.916 | locus YLR342W, strain FKS1, hits give low values 0.963 | locus YLR357W, strain rsc2, hits give low values 1.06 | locus YLR370C, strain arc18, hits give low values 0.952 | locus YLR384C, strain iki3, hits give low values 0.921 | locus YML120C, strain ndi1, hits give low values 0.915 | locus YMR058W, strain fet3, hits give low values 0.918 | locus YMR125W, strain sto1, hits give low values 0.918 | locus YMR129W, hits give low values 0.946 | locus YMR205C, strain PFK2, hits give low values 0.913 | locus YMR231W, strain pep5, hits give low values 0.947 | locus YNL183C, strain NPR1, hits give low values 0.841 | locus YNL209W, strain ssb2, hits give low values 0.93 | locus YNL322C, strain KRE1 (second series), hits give low values 0.965 | locus YNR049C, strain mso1, hits give low values 0.961 | locus YOR070C, strain gyp1, hits give low values 0.934 | locus YOR080W, strain dia2, hits give low values 0.966 | locus YOR106W, strain vam3, hits give low values 0.88 | locus YOR265W, strain rbl2, hits give low values 0.936 | locus YPL240C, strain hsp82, hits give low values 0.969 | locus YPL256C, strain CLN2, hits give low values 0.876
